Molecules are shown by their SMILES. The panel holds about 83,000 compounds, 20% with a hit somewhere; the sample as a whole holds those more often.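 Percent growth is the endpoint: 0 to 100 indicates growth inhibition (40 means 60% inhibition), 0 means no net growth, and negative values indicate cell death.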 Values without a mark were called inactive. The source made the active and inactive calls. How the source made its calls: active means growth percent below 10; inactive means the rest.

This assay deals with HL-60(TB) leukemia. In words: NCI-60 one-dose screen, 48 h (100 = growth as untreated, 0 = no growth, -100 = all killed). The conditions noted are these: 10 µM unless noted.
In the case of `CC(=O)c1cccc(O)c1`, the growth was 100%.
Turning to `Cc1cc(-c2cc(C)c(O)c(C)c2)cc(C)c1O`, the growth is 63.6%.
In the case of `O=C(c1nc2ccccc2[nH]1)C1C(c2ccc([N+](=O)[O-])cc2)C2CC3CCCCC3N2[C@@]12C(=O)Nc1cc(Cl)ccc12` (stereo not given in full), the growth was 8.45% (active).
Regarding `O=C(O)c1ccc(CO)o1`, the growth was 85.6%.
With `Nc1ncc(C#Cc2cncc(NC(=O)c3cccc(C(F)(F)F)c3)c2)c2cccnc12`, the growth was 33.2%.
Next, `CCNc1ccc2ccccc2c1N=Nc1ccc(N=Nc2ccccc2)cc1`: 108%.
Turning to `O=C(NNC(=O)c1nc2cc(F)ccc2n2cccc12)c1cnccn1`, the growth is 17.8%.
Turning to `CC(=O)O[C@H]1C[C@@]2(C)[C@@H](C[C@@H](O)[C@H]3[C@@]4(C)CC[C@H](N5CCCC5)[C@@H](C)[C@@H]4CC[C@@]32C)/C1=C(\CCC=C(C)C)C(=O)O`, the growth is -74.3% (active).
Regarding `O=C1OCC2=C1C(c1cccc(F)c1)c1cc3c(cc1N2CCO)OCCO3` (stereo not given), the growth was -34.5% (active).
For `O=C(CBr)c1ccc(OC(=O)c2ccccc2)cc1`, the growth was 95.5%.
Take `C=C1c2nc3ccccc3n2C=C(c2ccc(Cl)cc2)N1Cc1ccccc1`: the growth was 60.1%.
For `COc1cc2cn3c4ccc(O)cc4nc(N)c3c2cc1OC` the value was 24.5%; for `COc1cc2c(c(OC)c1O)C(=O)C(OC)C(c1ccc(O)c(O)c1)O2` (stereo not given), -28.6% (active); for `O=C(c1ccccc1)N(C(=S)NCCc1ccc(Cl)cc1)c1ccc(Cl)cc1`, 23%.
On to `NC(CCCC(N)C(=O)c1ccccc1)C(=O)O` (stereo not given), for which the growth was 94.3%.
With `COc1cc(C(=O)/C=C/c2cccc(Nc3ccnc4cc(Cl)ccc34)c2)cc(OC)c1OC`, the growth is 5.47% (active).
Take `COc1ccc([C@@H]2[C@@H](Oc3ccccc3)C(=O)N2c2cc(OC)c(OC)c(OC)c2)cc1F`: the growth was -53.9% (active).
`CN(C)c1ccc(-n2nc3ccccc3n2)cc1`: the growth was 90.5%.
For the compound `COc1ncc(-c2ccc3nccc(C#CCCCCC(=O)NO)c3c2)cc1NS(=O)(=O)c1ccc(F)cc1F`, the growth was -33.3% (active).
For the compound `O=C(Nc1sc2c(c1C(=O)O)CCCC2)c1cccc(C(F)(F)F)c1`, the growth was 92.9%.
Consider `COc1cc(C2CC(c3ccc(C)cc3)=NN2C=O)ccc1OCCN(C)C` (stereo not given), for which the growth is 95.3%.
For `O=C(Nc1ccc(NS(=O)(=O)c2ccc(F)cc2)cc1)C12CC3CC(CC(C3)C1)C2`, the growth is 96.1%.
For `C=CCN1C(=O)/C(=C\c2ccc3c(c2)CCC3)SC1=S` the value was 79%.
As for `O=C(Cc1csc2nc(-c3ccc(Cl)cc3)cn12)N/N=C/c1ccccc1O`, the growth is -3.5% (active).
Take `O=C(O)c1cn(C2CC2)c2cc(N3CCN(C(=O)Nc4nc(-c5ccc(Br)cc5)cs4)CC3)c(F)cc2c1=O`: the growth is -2.62% (active).
As for `COc1ccc(NC(=O)c2ccc(-c3ccccc3)cc2)c(C(N)=O)c1`, the growth was 61.7%.
`Cn1cc(-c2csc(-c3c[nH]c4ccc(F)cc34)n2)c2cnccc21`: the growth is -59.4% (active).
Turning to `C/C(CC(=O)NNc1ccc([N+](=O)[O-])cc1)=N\Nc1ccc([N+](=O)[O-])cc1`, the growth is 28.8%.
Next, `O=C1c2cccc(NCCN=Cc3cc(O)ccc3O)c2C(=O)c2c(NCCN=Cc3cc(O)ccc3O)cccc21`: -72.5% (active); `COc1ccc(-c2cc(-c3cc(OC)c(OC)c(OC)c3)c(C#N)c(N3CCOCC3)n2)cc1O`: -31.8% (active).
`Cc1[nH]c(/C=C2\C(=O)Nc3ccc(F)cc32)c(C)c1C(=O)NC[C@H](O)CN1CCOCC1`: the growth is 4.41% (active).
In the case of `Cc1c(Cl)cccc1C(=O)Nc1nc2c(s1)CN(C(=O)Nc1cccc(C(F)(F)F)c1)CC2`, the growth is 6.4% (active).
Next, `O=C1c2ccc3c4c(ccc(c24)C(=O)N1CCCCO)C(=O)N(CCCCO)C3=O`: 7.09% (active); `CCCc1cc(C(N)=S)ccn1`: 103%; `C=C1CC[C@@H]2[C@](C)(COC(C)=O)[C@H](OC(C)=O)CC[C@@]2(C)[C@@H]1CC(NCc1ccccc1)C1=CCOC1=O` (stereo not given in full): -9.93% (active).
Next, `N#C/C(=C\c1ccc(Cl)cc1)n1nnc2cc(F)c(F)cc21`: -19.4% (active).
As to `Oc1[nH]c2ccccc2c1/C=c1/ccc2c(c1)N=C(c1ccc(C(F)(F)F)cc1)N=2`, the growth was 74.3%.
For the compound `COc1ccc(N=Cc2c(O)ccc3c2oc2cc(Cl)c(O)c(Cl)c23)cc1`, the growth was 86.6%.
For the compound `Cc1ccc2nc(Cl)c(Cn3nnnc3SCc3ccccc3)cc2c1`, the growth is 97.4%.
As for `COc1cc(-c2cc(/C=C/C(C)=O)[nH]n2)cc(OC)c1OC`, the growth was 66.7%.
